# Assay results: paper PMC7862700, “An all-to-all approach to the identification of sequence-specific readers for epigenetic DNA modifications on cytosine”
# Assays:
# Experiment in all cases: DAPPL (digital affinity profiling via proximity ligation, sequencing); 10 mM Tris-HCl pH 7.5, 50 mM NaCl, 1 mM DTT, 4% glycerol, room temperature, 30 min; GST-TFs on glutathione beads, 16-mer random dsDNA library, 0.1% formaldehyde crosslink after washing; high values mean tight binding
# Details in all cases: protein: recombinant; tags: N-terminal GST; dsDNA, one strand shown
# [1] = target: ETV1 (Homo sapiens, UniProt P50549 1-477)
# Method in brief: (§1)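 Pools were built from human transcription factors expressed in yeast as GST fusions, captured on glutathione beads and DNA-barcoded, along with a tag-only sample. Incubation with 200 nmole of a 16-mer random double-stranded DNA library lasted 30 min at room temperature in Tris/NaCl/DTT/glycerol buffer, and was followed by washing, 0.1% formaldehyde crosslinking, proximity ligation, PCR amplification and Illumina NextSeq500 sequencing. Binding signal is the quotient of each hexamer's read frequency for a factor and its frequency for the tag-only sample.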
# [2] = target: T1, ERF (Homo sapiens, UniProt P50548 1-548)
# T1 sequence: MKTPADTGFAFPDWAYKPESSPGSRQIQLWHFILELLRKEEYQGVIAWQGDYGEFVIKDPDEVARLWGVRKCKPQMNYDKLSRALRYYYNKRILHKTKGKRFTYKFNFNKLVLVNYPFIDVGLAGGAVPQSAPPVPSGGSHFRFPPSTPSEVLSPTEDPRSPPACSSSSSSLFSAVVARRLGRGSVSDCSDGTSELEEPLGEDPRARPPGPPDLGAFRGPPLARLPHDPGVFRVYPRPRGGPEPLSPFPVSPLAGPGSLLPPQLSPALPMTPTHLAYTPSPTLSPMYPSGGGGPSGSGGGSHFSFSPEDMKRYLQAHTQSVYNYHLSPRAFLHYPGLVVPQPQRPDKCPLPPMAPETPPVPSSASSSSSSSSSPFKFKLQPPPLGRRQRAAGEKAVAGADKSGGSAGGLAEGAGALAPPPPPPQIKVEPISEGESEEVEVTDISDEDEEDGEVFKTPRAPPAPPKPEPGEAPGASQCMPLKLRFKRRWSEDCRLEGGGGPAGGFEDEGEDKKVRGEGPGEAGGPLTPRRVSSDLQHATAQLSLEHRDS
# Method in brief: as §1
# [3] = target: T2, ETV3L (Homo sapiens, UniProt Q6ZN32 1-361)
# T2 sequence: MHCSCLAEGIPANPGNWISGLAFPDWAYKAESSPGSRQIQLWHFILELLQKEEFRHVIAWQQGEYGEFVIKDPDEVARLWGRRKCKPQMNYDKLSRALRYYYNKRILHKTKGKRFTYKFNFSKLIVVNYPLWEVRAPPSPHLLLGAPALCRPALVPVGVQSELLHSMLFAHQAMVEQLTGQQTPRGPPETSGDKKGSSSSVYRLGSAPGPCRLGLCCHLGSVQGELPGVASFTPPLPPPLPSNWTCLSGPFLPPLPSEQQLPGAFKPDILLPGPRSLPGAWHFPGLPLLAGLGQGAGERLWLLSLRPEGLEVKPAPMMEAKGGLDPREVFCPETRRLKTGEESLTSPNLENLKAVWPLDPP
# Method in brief: as §1
# [4] = target: T3, ETS2 (Homo sapiens, UniProt P15036 1-469)
# T3 sequence: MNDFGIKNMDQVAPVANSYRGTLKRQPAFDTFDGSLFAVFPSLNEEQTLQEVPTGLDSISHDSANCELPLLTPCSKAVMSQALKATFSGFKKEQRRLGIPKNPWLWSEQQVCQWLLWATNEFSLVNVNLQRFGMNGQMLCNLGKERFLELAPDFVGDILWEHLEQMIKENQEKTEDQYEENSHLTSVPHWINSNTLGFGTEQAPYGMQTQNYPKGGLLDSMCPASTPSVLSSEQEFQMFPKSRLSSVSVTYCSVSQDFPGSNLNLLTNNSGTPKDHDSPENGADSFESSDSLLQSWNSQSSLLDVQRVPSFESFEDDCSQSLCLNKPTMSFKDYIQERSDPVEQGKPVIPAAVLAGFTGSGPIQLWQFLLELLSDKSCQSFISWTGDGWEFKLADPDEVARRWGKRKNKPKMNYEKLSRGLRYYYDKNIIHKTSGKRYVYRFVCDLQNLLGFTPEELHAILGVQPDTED
# Method in brief: as §1
# [5] = target: T4, SPDEF (Homo sapiens, UniProt O95238 1-335)
# T4 sequence: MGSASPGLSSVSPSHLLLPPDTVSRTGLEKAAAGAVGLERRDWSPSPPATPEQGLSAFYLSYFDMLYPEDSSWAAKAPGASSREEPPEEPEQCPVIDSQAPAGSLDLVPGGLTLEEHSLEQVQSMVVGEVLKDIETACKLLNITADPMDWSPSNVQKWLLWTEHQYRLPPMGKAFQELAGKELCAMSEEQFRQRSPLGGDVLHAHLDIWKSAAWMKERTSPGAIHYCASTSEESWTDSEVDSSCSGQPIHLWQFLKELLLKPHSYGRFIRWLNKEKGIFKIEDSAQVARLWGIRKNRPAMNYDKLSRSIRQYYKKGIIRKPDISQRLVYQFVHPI
# Method in brief: as §1
# [6] = target: T5, ETV7 (Homo sapiens, UniProt Q9Y603 1-341)
# T5 sequence: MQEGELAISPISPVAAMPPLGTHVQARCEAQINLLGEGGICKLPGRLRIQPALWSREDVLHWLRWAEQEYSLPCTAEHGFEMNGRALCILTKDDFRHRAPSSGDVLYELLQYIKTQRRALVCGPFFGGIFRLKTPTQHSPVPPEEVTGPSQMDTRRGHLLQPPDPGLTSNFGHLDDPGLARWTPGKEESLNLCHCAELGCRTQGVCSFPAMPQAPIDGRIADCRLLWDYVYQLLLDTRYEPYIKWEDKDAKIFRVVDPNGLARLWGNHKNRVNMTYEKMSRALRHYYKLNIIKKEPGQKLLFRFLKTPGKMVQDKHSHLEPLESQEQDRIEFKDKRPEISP
# Method in brief: as §1
# [7] = target: T6, ELF5 (Homo sapiens, UniProt Q9UKW6-2 1-255)
# T6 sequence: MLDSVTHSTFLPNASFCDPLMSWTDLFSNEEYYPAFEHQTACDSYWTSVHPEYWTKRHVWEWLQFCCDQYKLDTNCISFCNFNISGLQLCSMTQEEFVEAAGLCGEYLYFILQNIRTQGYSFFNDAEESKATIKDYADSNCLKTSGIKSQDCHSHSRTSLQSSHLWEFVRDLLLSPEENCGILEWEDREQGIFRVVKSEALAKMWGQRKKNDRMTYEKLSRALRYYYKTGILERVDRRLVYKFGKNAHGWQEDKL
# Method in brief: as §1
# [8] = target: T7, ETV3 (Homo sapiens, UniProt P41162-2 1-143)
# T7 sequence: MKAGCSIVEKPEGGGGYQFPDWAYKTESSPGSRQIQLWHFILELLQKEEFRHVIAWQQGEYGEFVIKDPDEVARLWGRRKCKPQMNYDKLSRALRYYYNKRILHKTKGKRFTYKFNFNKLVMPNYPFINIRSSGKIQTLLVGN
# Method in brief: as §1
# [9] = target: ETV6 (Homo sapiens, UniProt P41212 1-452)
# Method in brief: as §1
# Sequence of ETV1 (P50549 whole entry, the tested form may be a part): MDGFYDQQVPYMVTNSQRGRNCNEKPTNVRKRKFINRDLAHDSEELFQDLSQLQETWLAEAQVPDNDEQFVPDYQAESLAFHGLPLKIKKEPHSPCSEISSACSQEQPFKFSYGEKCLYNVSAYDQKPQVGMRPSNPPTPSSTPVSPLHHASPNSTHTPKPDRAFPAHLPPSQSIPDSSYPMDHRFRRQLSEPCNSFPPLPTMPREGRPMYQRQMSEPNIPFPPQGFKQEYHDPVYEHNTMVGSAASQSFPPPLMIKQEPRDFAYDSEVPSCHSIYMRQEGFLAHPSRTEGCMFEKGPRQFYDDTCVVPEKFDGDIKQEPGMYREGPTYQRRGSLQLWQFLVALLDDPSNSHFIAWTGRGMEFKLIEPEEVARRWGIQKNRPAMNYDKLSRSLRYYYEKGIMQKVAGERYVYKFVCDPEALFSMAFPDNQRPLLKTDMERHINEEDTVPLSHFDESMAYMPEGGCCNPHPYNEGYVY
# Sequence of ETV6 (P41212 whole entry): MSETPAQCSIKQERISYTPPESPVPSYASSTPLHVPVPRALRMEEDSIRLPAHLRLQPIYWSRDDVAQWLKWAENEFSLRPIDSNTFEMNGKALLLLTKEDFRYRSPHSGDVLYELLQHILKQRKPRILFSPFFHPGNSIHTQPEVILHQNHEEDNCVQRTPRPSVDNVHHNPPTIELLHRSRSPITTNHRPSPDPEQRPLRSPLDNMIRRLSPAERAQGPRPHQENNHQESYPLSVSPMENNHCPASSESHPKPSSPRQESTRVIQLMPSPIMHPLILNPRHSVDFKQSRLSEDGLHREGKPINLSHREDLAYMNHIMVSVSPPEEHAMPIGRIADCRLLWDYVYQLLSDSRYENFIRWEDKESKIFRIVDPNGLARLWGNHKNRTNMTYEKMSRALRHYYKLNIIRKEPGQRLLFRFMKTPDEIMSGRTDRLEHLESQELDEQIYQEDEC
sequence,measurement,setting,value
GCCCTT,binding signal,[1],"1.17 fold enrichment (6-mer frequency, TF over GST control)"
same,binding signal,[2],"1.11 fold enrichment (6-mer frequency, TF over GST control)"
same,binding signal,[3],"1.16 fold enrichment (6-mer frequency, TF over GST control)"
same,binding signal,[4],"1.15 fold enrichment (6-mer frequency, TF over GST control)"
same,binding signal,[5],"1.26 fold enrichment (6-mer frequency, TF over GST control)"
same,binding signal,[6],"1.07 fold enrichment (6-mer frequency, TF over GST control)"
same,binding signal,[7],"1.09 fold enrichment (6-mer frequency, TF over GST control)"
same,binding signal,[8],"1.14 fold enrichment (6-mer frequency, TF over GST control)"
same,binding signal,[9],"1.27 fold enrichment (6-mer frequency, TF over GST control)"
